Measurements as given in PubChem BioAssay AID449762 (Southern Research Specialized Biocontainment Screening …, 2010).
The campaign covered roughly 330,000 compounds. About 1,900 (0.58%) were called active. About 4% were inconclusive and are not listed. A selection follows. Entries with a potency or affinity are not part of this list. Values without a mark were called inactive. Rule as the data show it: inconclusive = inhibition above about 70% without an active follow-up result; inactive = below that.

Experiment: M. tuberculosis growth inhibition, HTS (AID 449762);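 also: bacterial growth assessed after seven days of incubation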
Conditions: M. tuberculosis H37Rv growth inhibition, 7H9 media; at 25 µM; hits give high values

| SMILES | inhibition |
| --- | --- |
| COc1ccc(S(=O)(=O)N(Cc2ccc(OC)c(OC)c2)Cc2ccco2)cc1 | 12.4% |
| O=C1NNC(=O)C1c1ccccc1 | 0.86% |
| COc1cccc(C2[C@H](C)C3(CCN2C)OCCO3)c1 (stereo partly specified) | 1.26% |
| C=CCN(C(=O)c1csnn1)C(C(=O)NCc1ccccc1)c1ccccc1F (stereo unspecified) | 5.11% |
| COc1ccc(NC(=S)N2CCC(c3ccccc3)C2)cc1 (stereo unspecified) | 0.04% |
| CCCC(=O)OCC(=O)Nc1ccc([N+](=O)[O-])cc1C#N | 0.66% |
| O=C1CCc2cc(S(=O)(=O)NCCc3ccccc3)cc3c2N1CC3 | -3.75% |
| CN1CCN(CC(O)COc2ccc(C(=O)O)cc2)CC1 (stereo unspecified) | 4% |
| COc1ccc(C=O)cc1CN1CCCN(Cc2ccccc2F)S1(=O)=O | 9.36% |
| C=CCc1cc(OC)ccc1OCCOCCC(C(=O)OCC)C(=O)OCC | -13% |
| C=CCc1cc(C)ccc1OCCOCCC(C(=O)OCC)C(=O)OCC | -7.06% |
| Cc1ccc2[nH]c(C(=O)O)c(-c3ccccc3)c2c1 | 6.59% |
| O=C(NN=C1CCCC1)c1[nH]c2ccc(Br)cc2c1-c1ccccc1 | 62% |
| CCOC(=O)Cn1cnc2c(nnn2-c2ccc(C)cc2)c1=O | -14.9% |
| CCC(NC(=O)c1cc(COc2c(F)cccc2F)on1)c1ccncc1 (stereo unspecified) | -2.33% |
| CC(CN1C(C)CCCC1C)OC(=O)c1cccc(F)c1 (stereo unspecified) | 3.14% |
| CC(C)C1CC(CCN)(Cc2ccccc2)CCO1 (stereo unspecified) | 1.79% |
| COc1ccc2cc(C#N)c(N3CCOCC3)nc2c1 | 3.82% |
| COc1ccc2cc(C#N)c(N3CCN(C(=O)c4ccccc4C)CC3)nc2c1 | 11.1% |
| O=S(=O)(CCN1CCSCC1)c1ccc(Cl)cc1 | -12.2% |
| CSCCC(NC(=O)COc1ccccc1)C(=O)N1CCN(C(C)=O)CC1 (stereo unspecified) | 4.67% |

| SMILES | inhibition |
| --- | --- |
| Cc1ccc(NC(=O)c2c(C)nc3ccccn23)cc1C | -2.44% |
| Cc1nc2ccccn2c1C(=O)N/N=C/c1ccccc1 | -1.76% |
| CCOC(=O)N1CCN(C(=O)COC(=O)Cc2ccc(OC)cc2)CC1 | -5.2% |
| CC(C)CNC(=O)c1cccc(NC(=O)Cc2ccc(Cl)cc2)c1 | -1.92% |
| CCc1nc(C)cn1S(=O)(=O)c1cc(F)ccc1OC | 0.63% |
| Fc1ccc(Nc2cccc3nccnc23)cc1 | 7.88% |
| Cc1ccc(OS(=O)Nc2cccc3nccnc23)cc1 (stereo unspecified) | 49% |
| CNC(=S)NNC(=O)c1cc(-c2cccnc2)nc2ccccc12 | -1.9% |
| COc1ccc(NC(=O)COC(=O)CCc2ccc(S(=O)(=O)N3CCOCC3)cc2)c(OC)c1 | -0.81% |
| Cc1[nH]n(-c2ccccc2)c(=O)c1C(=O)c1ccc(Cl)cc1 | 67.2% |
| Cc1[nH]n(-c2ccccc2)c(=O)c1C(=O)c1ccccc1 | 1.23% |
| CCCSc1cc(NCCOC(C)=O)c([N+](=O)[O-])c2nonc12 | 14.4% |
| COC(=O)CCSc1cc(NCCOC(C)=O)c([N+](=O)[O-])c2nonc12 | 27.1% |
| O=c1cc(CO)oc(C(Nc2ccccn2)c2cccc(F)c2)c1O (stereo unspecified) | -4.25% |
| Cc1ccc(-n2ccnc2SCC(=O)c2c(N)n(C3CC3)c(=O)[nH]c2=O)cc1C | -3.24% |
| COc1ccc(OCCCC(=O)OC(C)C(=O)Nc2ccc(NC(C)=O)cc2)cc1 (stereo unspecified) | -25.7% |
| CC(OC(=O)CCC(=O)c1cccs1)C(=O)Nc1ccccc1[N+](=O)[O-] (stereo unspecified) | -1.97% |
| O=C(CC12CC3CC(CC(Br)(C3)C1)C2)Nc1cccc(S(=O)(=O)NC2=NCCC2)c1 | 7.59% |
| CC(C)(C)NC(=S)N1CCn2cccc2C1c1cccnc1 (stereo unspecified) | -4.33% |
| O=C(N/N=C/c1ccc2ncccc2c1)c1cccc([N+](=O)[O-])c1 | 10.3% |
| CCCCNC(=O)CSc1nc2cc3c(cc2c(=O)n1Cc1ccco1)OCO3 | -13% |

| SMILES | inhibition |
| --- | --- |
| CCN1C(=O)/C(=C/c2ccc(N3CCCC3)cc2)NC1=S | -3.08% |
| COC(=O)COc1ccc(/C=C2/NC(=O)N(CC(=O)OC)C2=O)cc1 | 0.75% |
| CN(CC(=O)Nc1c(Cl)cccc1Cl)C(=O)Cc1cccs1 | -16.5% |
| O=C(Nc1cccc(-c2nc3ccccc3s2)c1)c1cc(=O)c2ccccc2o1 | 10.9% |
| Cn1ncc([N+](=O)[O-])c1C(=O)Nc1cccc(Cl)c1 | -25.5% |
| Cc1nc2c3ccccc3nc(NNC(=O)CCC(=O)N3CCC(C)CC3)n2n1 | -3.15% |
| Cc1nonc1OCCN1CCN(c2ccc([N+](=O)[O-])cc2)CC1 | 9.04% |
| Cc1ccc(S(=O)(=O)Nc2ccc(C(N)=O)cc2)cc1[N+](=O)[O-] | -1.5% |
| CCOC(=O)c1ccc(NC(C)=O)c([N+](=O)[O-])c1 | -9.36% |
| CCCNc1ccc(C(=O)OCC)cc1[N+](=O)[O-] | -11.2% |
| O=C(/C=C/c1ccccc1)N/C(=C/c1ccccc1)C(=O)Nc1cccc(C(=O)O)c1 | -8.21% |
| Nc1cc2c(cc1C(=O)c1ccc(Cl)cc1)OCCO2 | 4.52% |
| O=C(COc1ccc(Cl)cc1Cl)N/N=C/c1cccnc1 | -6.12% |
| COc1cc(OC)cc(C(=O)Nc2ccc(N(C)C)c3ccccc23)c1 | 1.99% |
| CN(C)c1ccc(NC(=O)c2ccncc2)c2ccccc12 | -1.45% |
| CCOC(=O)C1=C(C)Nc2nc(C)nn2C1c1ccc(C)cc1 (stereo unspecified) | 5.22% |
| CCCCN(CCCC)Cc1ccc(C(=O)NNC(=O)Nc2ccc(F)cc2)o1 | 4.32% |
| Cc1ccc(S(=O)(=O)NC(CC(C)C)C(=O)N2CCCC2)cc1 (stereo unspecified) | -3.51% |
| CC(=O)Nc1ccc(S(=O)(=O)N[C@@H](C)C(=O)N2CCN(C/C=C/c3ccccc3)CC2)cc1 | -13.2% |
